Key:
Assay in all cases: DAPPL (digital affinity profiling via proximity ligation, sequencing); 10 mM Tris-HCl pH 7.5, 50 mM NaCl, 1 mM DTT, 4% glycerol, room temperature, 30 min; GST-TFs on glutathione beads, 16-mer random dsDNA library, 0.1% formaldehyde crosslink after washing; high values mean tight binding
Conditions in all cases: protein: recombinant; tags: N-terminal GST; dsDNA, one strand shown
ERF = target: T1, ERF (Homo sapiens, UniProt P50548 1-548)
T1 sequence: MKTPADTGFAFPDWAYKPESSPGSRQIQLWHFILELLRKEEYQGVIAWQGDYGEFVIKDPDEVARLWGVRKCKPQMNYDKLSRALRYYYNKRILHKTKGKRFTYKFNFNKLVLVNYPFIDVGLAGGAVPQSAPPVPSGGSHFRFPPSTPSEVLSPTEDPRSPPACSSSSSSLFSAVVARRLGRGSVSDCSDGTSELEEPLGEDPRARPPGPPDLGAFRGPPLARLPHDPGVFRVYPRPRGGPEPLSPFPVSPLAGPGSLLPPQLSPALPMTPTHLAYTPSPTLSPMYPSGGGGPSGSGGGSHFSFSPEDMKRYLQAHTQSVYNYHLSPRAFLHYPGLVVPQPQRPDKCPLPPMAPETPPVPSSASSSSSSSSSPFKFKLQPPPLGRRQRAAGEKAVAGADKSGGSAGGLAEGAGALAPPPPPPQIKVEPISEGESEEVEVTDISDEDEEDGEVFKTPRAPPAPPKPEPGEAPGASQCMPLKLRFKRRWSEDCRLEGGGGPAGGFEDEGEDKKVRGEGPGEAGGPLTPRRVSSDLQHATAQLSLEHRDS
Method in brief: (§1)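 Pools of DNA-barcoded human transcription factors, expressed in yeast as GST fusions on glutathione beads and combined with a tag-only sample, were incubated with 200 nmole of a 16-mer random double-stranded DNA library. Incubation took 30 min at room temperature in Tris/NaCl/DTT/glycerol buffer and was followed by washing, 0.1% formaldehyde crosslinking, proximity ligation (BsaI/T4 ligase, 1 h, 37 °C), PCR amplification and sequencing on an Illumina NextSeq500. Binding signal is the ratio of a hexamer's read frequency for a factor to its frequency for the tag-only sample.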

ETV3L = target: T2, ETV3L (Homo sapiens, UniProt Q6ZN32 1-361)
T2 sequence: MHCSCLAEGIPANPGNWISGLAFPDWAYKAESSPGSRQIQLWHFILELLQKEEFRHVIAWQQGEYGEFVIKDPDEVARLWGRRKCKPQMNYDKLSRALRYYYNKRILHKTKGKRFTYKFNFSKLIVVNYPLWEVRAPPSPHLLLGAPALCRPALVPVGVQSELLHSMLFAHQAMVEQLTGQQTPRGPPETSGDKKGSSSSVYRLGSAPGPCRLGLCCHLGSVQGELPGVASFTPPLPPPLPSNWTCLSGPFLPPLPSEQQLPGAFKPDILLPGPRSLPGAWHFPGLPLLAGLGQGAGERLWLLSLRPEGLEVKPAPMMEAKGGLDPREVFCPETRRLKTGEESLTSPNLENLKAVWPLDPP
Method in brief: as §1

ETS2 = target: T3, ETS2 (Homo sapiens, UniProt P15036 1-469)
T3 sequence: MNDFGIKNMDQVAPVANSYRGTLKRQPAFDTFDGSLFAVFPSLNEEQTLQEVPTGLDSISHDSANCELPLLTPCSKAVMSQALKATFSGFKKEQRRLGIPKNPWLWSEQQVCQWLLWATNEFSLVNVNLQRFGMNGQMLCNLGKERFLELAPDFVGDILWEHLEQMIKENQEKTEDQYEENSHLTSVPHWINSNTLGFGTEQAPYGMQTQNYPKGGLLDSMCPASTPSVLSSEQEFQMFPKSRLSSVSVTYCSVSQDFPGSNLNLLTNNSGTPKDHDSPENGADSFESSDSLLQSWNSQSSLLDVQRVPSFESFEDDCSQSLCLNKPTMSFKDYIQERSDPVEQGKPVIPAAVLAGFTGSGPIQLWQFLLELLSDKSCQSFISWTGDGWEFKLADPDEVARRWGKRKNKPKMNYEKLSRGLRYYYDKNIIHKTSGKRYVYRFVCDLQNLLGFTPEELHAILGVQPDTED
Method in brief: as §1

SPDEF = target: T4, SPDEF (Homo sapiens, UniProt O95238 1-335)
T4 sequence: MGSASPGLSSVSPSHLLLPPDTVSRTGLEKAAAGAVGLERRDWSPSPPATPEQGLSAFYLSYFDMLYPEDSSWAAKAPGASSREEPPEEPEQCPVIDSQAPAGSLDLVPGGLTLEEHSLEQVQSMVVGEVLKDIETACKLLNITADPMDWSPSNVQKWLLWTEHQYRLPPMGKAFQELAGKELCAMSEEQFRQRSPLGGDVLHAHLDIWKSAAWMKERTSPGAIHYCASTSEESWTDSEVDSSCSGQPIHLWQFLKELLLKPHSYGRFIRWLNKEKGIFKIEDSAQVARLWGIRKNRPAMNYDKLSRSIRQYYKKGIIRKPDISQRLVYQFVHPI
Method in brief: as §1

ETV7 = target: T5, ETV7 (Homo sapiens, UniProt Q9Y603 1-341)
T5 sequence: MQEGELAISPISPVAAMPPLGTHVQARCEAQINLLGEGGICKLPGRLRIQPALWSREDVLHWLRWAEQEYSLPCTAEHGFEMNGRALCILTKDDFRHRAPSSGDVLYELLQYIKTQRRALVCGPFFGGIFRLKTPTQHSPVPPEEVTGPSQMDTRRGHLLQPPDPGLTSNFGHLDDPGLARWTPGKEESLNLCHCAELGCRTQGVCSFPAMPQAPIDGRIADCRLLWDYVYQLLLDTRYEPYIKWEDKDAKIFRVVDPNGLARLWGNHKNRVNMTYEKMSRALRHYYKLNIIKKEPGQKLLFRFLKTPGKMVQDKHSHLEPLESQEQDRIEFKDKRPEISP
Method in brief: as §1

ELF5 = target: T6, ELF5 (Homo sapiens, UniProt Q9UKW6-2 1-255)
T6 sequence: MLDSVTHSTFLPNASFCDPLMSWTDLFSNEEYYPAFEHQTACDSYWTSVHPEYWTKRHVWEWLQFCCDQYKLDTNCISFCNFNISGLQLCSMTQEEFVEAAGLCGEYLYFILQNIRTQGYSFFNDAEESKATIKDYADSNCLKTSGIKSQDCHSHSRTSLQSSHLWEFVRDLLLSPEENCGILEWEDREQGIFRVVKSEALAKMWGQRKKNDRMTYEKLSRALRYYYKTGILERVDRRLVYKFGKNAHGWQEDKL
Method in brief: as §1

ETV3 = target: T7, ETV3 (Homo sapiens, UniProt P41162-2 1-143)
T7 sequence: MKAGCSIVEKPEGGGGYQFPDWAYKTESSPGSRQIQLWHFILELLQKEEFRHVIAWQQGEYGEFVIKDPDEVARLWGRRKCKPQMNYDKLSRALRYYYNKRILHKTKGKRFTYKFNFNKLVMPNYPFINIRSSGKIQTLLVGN
Method in brief: as §1

ETV6 = ETV6 (Homo sapiens, UniProt P41212 1-452)
ETV6, sequence (P41212 whole entry): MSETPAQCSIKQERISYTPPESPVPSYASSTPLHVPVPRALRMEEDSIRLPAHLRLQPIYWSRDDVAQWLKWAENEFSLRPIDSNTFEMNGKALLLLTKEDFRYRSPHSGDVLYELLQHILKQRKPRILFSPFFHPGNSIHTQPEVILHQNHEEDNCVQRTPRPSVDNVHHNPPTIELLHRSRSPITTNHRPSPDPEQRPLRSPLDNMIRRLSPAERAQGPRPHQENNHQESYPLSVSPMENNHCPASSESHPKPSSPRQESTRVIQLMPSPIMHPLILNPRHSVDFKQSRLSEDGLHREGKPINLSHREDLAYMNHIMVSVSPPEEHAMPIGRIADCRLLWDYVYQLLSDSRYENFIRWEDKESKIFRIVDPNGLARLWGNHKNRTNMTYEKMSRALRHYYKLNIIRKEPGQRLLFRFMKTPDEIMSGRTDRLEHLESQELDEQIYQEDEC
Method in brief: as §1

Sequence | binding signal (ERF) | binding signal (ETV3L) | binding signal (ETS2) | binding signal (SPDEF) | binding signal (ETV7) | binding signal (ELF5) | binding signal (ETV3) | binding signal (ETV6)
CTCGTA | 1.23 fold enrichment (6-mer frequency, TF over GST control) | 1.43 fold enrichment (6-mer frequency, TF over GST control) | 1.37 fold enrichment (6-mer frequency, TF over GST control) | 1.2 fold enrichment (6-mer frequency, TF over GST control) | 1.11 fold enrichment (6-mer frequency, TF over GST control) | 1.28 fold enrichment (6-mer frequency, TF over GST control) | 1.23 fold enrichment (6-mer frequency, TF over GST control) | 1.2 fold enrichment (6-mer frequency, TF over GST control)
ACAACT | 1.4 fold enrichment (6-mer frequency, TF over GST control) | 1.36 fold enrichment (6-mer frequency, TF over GST control) | 1.39 fold enrichment (6-mer frequency, TF over GST control) | 1.43 fold enrichment (6-mer frequency, TF over GST control) | 1.14 fold enrichment (6-mer frequency, TF over GST control) | 1.36 fold enrichment (6-mer frequency, TF over GST control) | 1.35 fold enrichment (6-mer frequency, TF over GST control) | 1.34 fold enrichment (6-mer frequency, TF over GST control)
TTTACG | 1.22 fold enrichment (6-mer frequency, TF over GST control) | 1.31 fold enrichment (6-mer frequency, TF over GST control) | 1.29 fold enrichment (6-mer frequency, TF over GST control) | 1.26 fold enrichment (6-mer frequency, TF over GST control) | 1.25 fold enrichment (6-mer frequency, TF over GST control) | 1.32 fold enrichment (6-mer frequency, TF over GST control) | 1.19 fold enrichment (6-mer frequency, TF over GST control) | 1.27 fold enrichment (6-mer frequency, TF over GST control)
GCTGTA | 1.24 fold enrichment (6-mer frequency, TF over GST control) | 1.02 fold enrichment (6-mer frequency, TF over GST control) | 1.1 fold enrichment (6-mer frequency, TF over GST control) | 1.12 fold enrichment (6-mer frequency, TF over GST control) | 1.09 fold enrichment (6-mer frequency, TF over GST control) | 1.07 fold enrichment (6-mer frequency, TF over GST control) | 1.08 fold enrichment (6-mer frequency, TF over GST control) | 1.13 fold enrichment (6-mer frequency, TF over GST control)
TCTGTA | 1.16 fold enrichment (6-mer frequency, TF over GST control) | 1.24 fold enrichment (6-mer frequency, TF over GST control) | 1.27 fold enrichment (6-mer frequency, TF over GST control) | 1.26 fold enrichment (6-mer frequency, TF over GST control) | 1.03 fold enrichment (6-mer frequency, TF over GST control) | 1.17 fold enrichment (6-mer frequency, TF over GST control) | 1.25 fold enrichment (6-mer frequency, TF over GST control) | 1.18 fold enrichment (6-mer frequency, TF over GST control)
GCCCCT | 1.27 fold enrichment (6-mer frequency, TF over GST control) | 1.3 fold enrichment (6-mer frequency, TF over GST control) | 1.27 fold enrichment (6-mer frequency, TF over GST control) | 1.37 fold enrichment (6-mer frequency, TF over GST control) | 1.22 fold enrichment (6-mer frequency, TF over GST control) | 1.2 fold enrichment (6-mer frequency, TF over GST control) | 1.23 fold enrichment (6-mer frequency, TF over GST control) | 1.23 fold enrichment (6-mer frequency, TF over GST control)
CATTAC | 1.09 fold enrichment (6-mer frequency, TF over GST control) | 1.14 fold enrichment (6-mer frequency, TF over GST control) | 1.23 fold enrichment (6-mer frequency, TF over GST control) | 1.14 fold enrichment (6-mer frequency, TF over GST control) | 1.03 fold enrichment (6-mer frequency, TF over GST control) | 1.1 fold enrichment (6-mer frequency, TF over GST control) | 1.13 fold enrichment (6-mer frequency, TF over GST control) | 1.11 fold enrichment (6-mer frequency, TF over GST control)
GGAAGT | 2.56 fold enrichment (6-mer frequency, TF over GST control) | 2.86 fold enrichment (6-mer frequency, TF over GST control) | 3.2 fold enrichment (6-mer frequency, TF over GST control) | 2.97 fold enrichment (6-mer frequency, TF over GST control) | 2.91 fold enrichment (6-mer frequency, TF over GST control) | 3.88 fold enrichment (6-mer frequency, TF over GST control) | 3.42 fold enrichment (6-mer frequency, TF over GST control) | 3.88 fold enrichment (6-mer frequency, TF over GST control)
CTCAAA | 1.11 fold enrichment (6-mer frequency, TF over GST control) | 1.16 fold enrichment (6-mer frequency, TF over GST control) | 1.2 fold enrichment (6-mer frequency, TF over GST control) | 1.14 fold enrichment (6-mer frequency, TF over GST control) | 1.14 fold enrichment (6-mer frequency, TF over GST control) | 1.16 fold enrichment (6-mer frequency, TF over GST control) | 1.2 fold enrichment (6-mer frequency, TF over GST control) | 1.21 fold enrichment (6-mer frequency, TF over GST control)
TCCTCT | 1.68 fold enrichment (6-mer frequency, TF over GST control) | 1.74 fold enrichment (6-mer frequency, TF over GST control) | 1.67 fold enrichment (6-mer frequency, TF over GST control) | 1.58 fold enrichment (6-mer frequency, TF over GST control) | 1.67 fold enrichment (6-mer frequency, TF over GST control) | 2.15 fold enrichment (6-mer frequency, TF over GST control) | 1.63 fold enrichment (6-mer frequency, TF over GST control) | 1.64 fold enrichment (6-mer frequency, TF over GST control)
TGCATT | 1.45 fold enrichment (6-mer frequency, TF over GST control) | 1.39 fold enrichment (6-mer frequency, TF over GST control) | 1.34 fold enrichment (6-mer frequency, TF over GST control) | 1.41 fold enrichment (6-mer frequency, TF over GST control) | 1.22 fold enrichment (6-mer frequency, TF over GST control) | 1.25 fold enrichment (6-mer frequency, TF over GST control) | 1.34 fold enrichment (6-mer frequency, TF over GST control) | 1.35 fold enrichment (6-mer frequency, TF over GST control)
TCACAT | 1.24 fold enrichment (6-mer frequency, TF over GST control) | 1.24 fold enrichment (6-mer frequency, TF over GST control) | 1.25 fold enrichment (6-mer frequency, TF over GST control) | 1.44 fold enrichment (6-mer frequency, TF over GST control) | 1.3 fold enrichment (6-mer frequency, TF over GST control) | 1.14 fold enrichment (6-mer frequency, TF over GST control) | 1.21 fold enrichment (6-mer frequency, TF over GST control) | 1.23 fold enrichment (6-mer frequency, TF over GST control)
